The source made the active and inactive calls. How the source made its calls: active means hit-call score of the fitted dose curve at least 0.9, where 1 is the maximum; inactive means score below 0.9.
These compounds were tested against human CDK2/CyclinA CMGC Kinase, CDK2 (gene 1017) (UniProt P24941) (assay: ERF_FR_ENZ_hCDK2: Eurofins (ERF) Enzymatic Radiometric [Km ATP] KinaseProfiler LeadHunter Assay for human CDK2/CyclinA CMGC Kinase).
Method: ERF_FR_ENZ_hCDK2 is a biochemical, single-readout assay that uses extracted gene-proteins in a cell-free assay. Measurements were taken 0.5 hour after chemical dosing in a 96-well plate. See CDK2 /CyclinA Human CMGC Kinase Enzymatic LANCE Assay [Km ATP], Cerep.ERF_FR_ENZ_hCDK2 is an assay component calculated from the ERF_FR_ENZ_hCDK2 assay. It is designed to measure enzyme activity using a type of enzyme reporter as detected by fluorescence intensity with LANCE technology.Data from the assay component ERF_FR_ENZ_hCDK2 was analyzed at the assay endpoint, ERF_FR_ENZ_hCDK2, in the positive analysis fitting direction relative to DMSO as the negative control and baseline of activity. Using a type of enzyme reporter, loss-of-signal activity can be used to understand changes in enzymatic activity as they relate to gene CDK2. To generalize the intended target to other relatable targets, this assay endpoint is annotated to the kinase intended target family, where the subfamily is serine/threonine kinase.
CDK2/cyclinA (h) is incubated with 8 mM MOPS pH 7.0, 0.2 mM EDTA, 0.1 mg/mL histone H1, 10 mM MgAcetate and [gamma-33P]-ATP (specific activity and concentration as required). The reaction is initiated by the addition of the Mg/ATP mix. After incubation for 40 minutes at room temperature, the reaction is stopped by the addition of phosphoric acid to a concentration of 0.5%. […]

Row | Compound | outcome
1 | O=C(/C=C/c1ccc(O)cc1)CC(=O)/C=C/c1ccc(O)cc1 | inactive
2 | COc1cc(CCC(=O)CC(=O)CCc2ccc(O)c(OC)c2)ccc1O | inactive
